Each structure is given as a SMILES string. The source made the active and inactive calls. The calls were made as follows: active = hit-call score of the fitted dose curve at least 0.9, where 1 is the maximum; inactive = score below 0.9.

Experimental findings from PubChem BioAssay (EPA / NIEHS) are described below.

Holding throughout (conditions): mRNA level, 48 h; actives raise or lower the signal
Read-out in test [1]: Bcl-2 (BAX) gene, BAX (gene 581)
Kind of test: LTEA_HepaRG_BAX: Life Technologies and Expression Analysis (LTEA) Assay for Bcl-2 (BAX) gene using HepaRG (AID 2283470). In outline: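 Human HepaRG cells treated in duplicate for 48 h across eight concentrations (max 100 uM, 0.5% DMSO); BAX expression measured by qRT-PCR.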

Read-out in test [2]: adenosine kinase (ADK) gene, ADK (gene 132)
The experiment in a line: LTEA_HepaRG_ADK: Life Technologies and Expression Analysis (LTEA) Assay for adenosine kinase (ADK) gene using HepaRG (AID 2283471). An outline of the steps:
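HepaRG (human liver), 48 h chemical exposure, 8-pt half-log series, top 100 uM, 0.5% DMSO vehicle. Readout: ADK mRNA by qRT-PCR vs housekeeping genes; bidirectional curve fit relative to DMSO baseline.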

Read-out in test [3]: Alpha-fetoprotein (AFP) gene, AFP (gene 174)
Kind of test: LTEA_HepaRG_AFP: Life Technologies and Expression Analysis (LTEA) Assay for Alpha-fetoprotein (AFP) gene using HepaRG (AID 2283472). An outline of the steps: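 Measures AFP mRNA change in HepaRG after 48 h chemical exposure (8 half-log concentrations, highest 100 uM, 0.5% DMSO). Fold change relative to DMSO, fitted in both directions.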

Read-out in another test: BCL2L11 (gene 10018)
Kind of test: LTEA_HepaRG_BCL2L11: Life Technologies and Expression Analysis (LTEA) Assay for Bcl-2 (BCL2L11) gene using HepaRG (AID 2283473). In outline: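 HepaRG, 48 h exposure, 8-pt half-log series from 100 uM in 0.5% DMSO, duplicates; qRT-PCR (Fluidigm TaqMan) for BCL2L11, housekeeping-normalized; bidirectional curve fit relative to DMSO baseline.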

Read-out in test [4]: Apolipoprotein A-V (APOA5) gene, APOA5 (gene 116519)
The experiment in a line: LTEA_HepaRG_APOA5: Life Technologies and Expression Analysis (LTEA) Assay for Apolipoprotein A-V (APOA5) gene using HepaRG (AID 2283474). An outline of the steps:
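HepaRG, 48 h chemical exposure in serum-free induction medium, 8-pt half-log series (top 100 uM), 0.5% DMSO vehicle, duplicates. Readout: APOA5 mRNA by qRT-PCR, housekeeping-normalized; bidirectional fit vs DMSO baseline.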

Read-out in test [5]: Apoptosis regulator Bcl-2 (Homo sapiens) (UniProt P10415)
The experiment in a line: LTEA_HepaRG_BCL2: Life Technologies and Expression Analysis (LTEA) Assay for Bcl-2 gene using HepaRG (AID 2283475). An outline of the steps:
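Each chemical was tested in duplicate on HepaRG cultures held in serum-free induction medium for 48 h, highest concentration 100 uM with half-log dilutions. Transcript levels came from multiplexed qRT-PCR, normalised to housekeeping genes; activity was scored in either direction relative to DMSO.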

Read-out in test [6]: Bcl-2 (BID) gene, BID (gene 637)
Kind of test: LTEA_HepaRG_BID: Life Technologies and Expression Analysis (LTEA) Assay for Bcl-2 (BID) gene using HepaRG (AID 2283476). An outline of the steps: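 Assay used HepaRG hepatic cells treated 48 h in serum-free medium with half-log dilutions from 100 uM. Endpoint: BID mRNA, qRT-PCR, normalized to ACTB/GAPDH/POLR2A.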

Read-out in another test: Caspase-3 (Homo sapiens) (UniProt P42574)
Kind of test: LTEA_HepaRG_CASP3: Life Technologies and Expression Analysis (LTEA) Assay for cysteine-aspartic acid protease (CASP3) using HepaRG (AID 2283477). In outline:
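HepaRG, 48 h exposure, 8 conc. (top 100 uM, half-log steps, duplicate), 0.5% DMSO vehicle; qRT-PCR of CASP3 transcript, housekeeping-normalised (ACTB/GAPDH/POLR2A); bidirectional curve fit vs DMSO baseline.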

Read-out in test [7]: Cytochrome P450 (CYP24A1), CYP24A1 (gene 1591)
The experiment in a line: LTEA_HepaRG_CYP24A1: Life Technologies and Expression Analysis (LTEA) Assay for Cytochrome P450 (CYP24A1) using HepaRG (AID 2283478). An outline of the steps: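 qRT-PCR read-out: CYP24A1 transcript levels normalized to three housekeeping genes, bidirectional curve fits against 0.5% DMSO baseline. Human HepaRG cells treated 48 h with chemicals at eight concentrations from 100 uM in half-log steps.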

Read-out in test [8]: Cytochrome P450 (CYP1A2), CYP1A2 (gene 1544)
Kind of test: LTEA_HepaRG_CYP1A2: Life Technologies and Expression Analysis (LTEA) Assay for Cytochrome P450 (CYP1A2) using HepaRG (AID 2283479). An outline of the steps: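 HepaRG, 48 h exposure, top 100 uM, half-log 8-pt, 0.5% DMSO vehicle, duplicates. Readout: TaqMan qRT-PCR of CYP1A2 mRNA, housekeeping-normalized (ACTB/GAPDH/POLR2A). Gain/loss fit relative to DMSO baseline.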

Read-out in test [9]: cysteine-aspartic acid protease (CASP8), CASP8 (gene 841)
Kind of test: LTEA_HepaRG_CASP8: Life Technologies and Expression Analysis (LTEA) Assay for cysteine-aspartic acid protease (CASP8) using HepaRG (AID 2283480). An outline of the steps:
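CASP8 transcript measured by TaqMan qRT-PCR with ACTB/GAPDH/POLR2A normalization, after 48 h chemical exposure of HepaRG cells in serum-free induction medium. Eight concentrations, top 100 uM, half-log steps, 0.5% DMSO vehicle; fits in both directions versus DMSO.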

Read-out in test [10]: Cytochrome P450 (CYP2B6), CYP2B6 (gene 1555)
The experiment in a line: LTEA_HepaRG_CYP2B6: Life Technologies and Expression Analysis (LTEA) Assay for Cytochrome P450 (CYP2B6) using HepaRG (AID 2283481). In outline: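 Read-out is CYP2B6 mRNA by TaqMan qRT-PCR, normalized to three housekeeping genes and fitted bidirectionally against 0.5% DMSO baseline. Human HepaRG cells received test chemicals for 48 h, top concentration 100 uM, half-log dilutions.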

Read-out in test [11]: Cytochrome P450 2C19 (Homo sapiens) (UniProt P33261)
Kind of test: LTEA_HepaRG_CYP2C19: Life Technologies and Expression Analysis (LTEA) Assay for CYP2C19 using HepaRG (AID 2283482). In outline:
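HepaRG, 48 h chemical exposure, 8-pt half-log series from 100 uM in 0.5% DMSO, duplicates. Readout: CYP2C19 mRNA by TaqMan qRT-PCR, housekeeping-normalized. Bidirectional fit vs DMSO baseline; phenobarbital 1mM as induction control.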

Read-out in the next test: CYP2C8 (gene 1558)
The experiment in a line: LTEA_HepaRG_CYP2C8: Life Technologies and Expression Analysis (LTEA) Assay for CYP2C8 using HepaRG (AID 2283483). An outline of the steps: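 CYP2C8 expression measured by TaqMan qRT-PCR and normalized to three housekeeping genes. HepaRG cultures were treated for 48 h with an eight-point half-log series topping at 100 uM, vehicle 0.5% DMSO, duplicates; fitted both directions against DMSO.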

Read-out in the next test: CYP2C9 (gene 1559)
Kind of test: LTEA_HepaRG_CYP2C9: Life Technologies and Expression Analysis (LTEA) Assay for CYP2C9 using HepaRG (AID 2283484). In outline:
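CYP2C9 transcript level, quantified by TaqMan qRT-PCR against three housekeeping genes, was fitted bidirectionally relative to 0.5% DMSO. HepaRG cultures were treated 48 h, in duplicate, at eight half-log concentrations topping at 100 uM.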

Read-out in a further test: CYP2E1 (gene 1571)
Kind of test: LTEA_HepaRG_CYP2E1: Life Technologies and Expression Analysis (LTEA) Assay for CYP2E1 using HepaRG (AID 2283485). An outline of the steps: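 Assay uses 48 h exposure of HepaRG hepatic cells, eight concentrations to 100 uM. Expression of CYP2E1 is quantified by TaqMan qRT-PCR with ACTB, GAPDH and POLR2A normalization; curves fitted in both directions relative to vehicle.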

Read-out in test [12]: DNA damage-inducible transcript 3 (DDIT3), DDIT3 (gene 1649)
Kind of test: LTEA_HepaRG_DDIT3: Life Technologies and Expression Analysis (LTEA) Assay for DNA damage-inducible transcript 3 (DDIT3) using HepaRG (AID 2283488). In outline:
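Eight-point concentration-response (100 uM highest, half-log dilutions) in HepaRG, 48 h, duplicate wells. Endpoint: qRT-PCR mRNA, normalized (ACTB, GAPDH, POLR2A), bidirectional fitting with DMSO as baseline.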

Read-out in test [13]: Pro-epidermal growth factor (Homo sapiens) (UniProt P01133)
Kind of test: LTEA_HepaRG_EGF: Life Technologies and Expression Analysis (LTEA) Assay for Epidermal growth factor (EGF) using HepaRG (AID 2283489). In outline: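 qRT-PCR readout of EGF transcript after 48 h chemical exposure of HepaRG cells; eight concentrations from 100 uM down in half-log steps, duplicate wells, 0.5% DMSO vehicle. Bidirectional curve fitting against DMSO baseline.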

Read-out in another test: CYP4A11 (gene 1579)
The experiment in a line: LTEA_HepaRG_CYP4A11: Life Technologies and Expression Analysis (LTEA) Assay for CYP4A11 using HepaRG (AID 2283486). An outline of the steps:
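CYP4A11 transcript levels were quantified by TaqMan qRT-PCR after HepaRG human liver cells were treated for 48 hours with test chemicals (top 100 uM, half-log dilutions, 0.5% DMSO). Gain or loss of signal was fitted relative to DMSO.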

Read-out in test [14]: Cytochrome P450 3A4 (Homo sapiens) (UniProt P08684)
The experiment in a line: LTEA_HepaRG_CYP3A4: Life Technologies and Expression Analysis (LTEA) Assay for CYP3A4 using HepaRG (AID 2283487). In outline:
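CYP3A4 transcript measured by TaqMan qRT-PCR and normalized to three housekeeping genes after 48 h chemical exposure of human HepaRG cells. Top concentration 100 uM, half-log steps, 0.5% DMSO vehicle; gain or loss fitted against DMSO baseline.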

Caspase-3 (Homo sapiens), sequence (P42574 whole entry, looked up): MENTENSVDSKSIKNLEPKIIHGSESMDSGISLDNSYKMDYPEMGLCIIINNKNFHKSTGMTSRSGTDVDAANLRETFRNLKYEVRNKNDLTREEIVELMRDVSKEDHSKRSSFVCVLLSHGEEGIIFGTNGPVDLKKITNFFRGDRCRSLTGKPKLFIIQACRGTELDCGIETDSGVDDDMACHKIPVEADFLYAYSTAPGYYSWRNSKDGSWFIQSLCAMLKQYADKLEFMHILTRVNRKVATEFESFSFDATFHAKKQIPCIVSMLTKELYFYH
Apoptosis regulator Bcl-2 (Homo sapiens), sequence (P10415 whole entry, looked up): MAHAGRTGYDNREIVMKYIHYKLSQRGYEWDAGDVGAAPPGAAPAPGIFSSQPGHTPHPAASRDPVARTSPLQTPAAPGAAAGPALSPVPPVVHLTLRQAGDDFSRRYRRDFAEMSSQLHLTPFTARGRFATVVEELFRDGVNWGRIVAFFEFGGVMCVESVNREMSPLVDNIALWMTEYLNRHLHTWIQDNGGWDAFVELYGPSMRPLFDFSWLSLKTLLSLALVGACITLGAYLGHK
Cytochrome P450 2C19 (Homo sapiens), sequence (P33261 whole entry, looked up): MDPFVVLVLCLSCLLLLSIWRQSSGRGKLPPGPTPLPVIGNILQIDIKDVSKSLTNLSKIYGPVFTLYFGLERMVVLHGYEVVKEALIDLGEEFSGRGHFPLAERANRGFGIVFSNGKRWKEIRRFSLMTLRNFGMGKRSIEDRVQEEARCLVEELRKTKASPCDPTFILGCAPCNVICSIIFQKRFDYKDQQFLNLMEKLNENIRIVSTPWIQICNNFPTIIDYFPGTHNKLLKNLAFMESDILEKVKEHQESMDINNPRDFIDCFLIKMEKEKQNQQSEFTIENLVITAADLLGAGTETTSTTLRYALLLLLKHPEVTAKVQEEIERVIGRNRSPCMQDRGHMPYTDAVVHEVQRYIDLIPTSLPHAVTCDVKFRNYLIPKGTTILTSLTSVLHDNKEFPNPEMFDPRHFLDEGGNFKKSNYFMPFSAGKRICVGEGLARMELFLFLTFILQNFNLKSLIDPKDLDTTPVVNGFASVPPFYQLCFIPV
Cytochrome P450 3A4 (Homo sapiens), sequence (P08684 whole entry, looked up): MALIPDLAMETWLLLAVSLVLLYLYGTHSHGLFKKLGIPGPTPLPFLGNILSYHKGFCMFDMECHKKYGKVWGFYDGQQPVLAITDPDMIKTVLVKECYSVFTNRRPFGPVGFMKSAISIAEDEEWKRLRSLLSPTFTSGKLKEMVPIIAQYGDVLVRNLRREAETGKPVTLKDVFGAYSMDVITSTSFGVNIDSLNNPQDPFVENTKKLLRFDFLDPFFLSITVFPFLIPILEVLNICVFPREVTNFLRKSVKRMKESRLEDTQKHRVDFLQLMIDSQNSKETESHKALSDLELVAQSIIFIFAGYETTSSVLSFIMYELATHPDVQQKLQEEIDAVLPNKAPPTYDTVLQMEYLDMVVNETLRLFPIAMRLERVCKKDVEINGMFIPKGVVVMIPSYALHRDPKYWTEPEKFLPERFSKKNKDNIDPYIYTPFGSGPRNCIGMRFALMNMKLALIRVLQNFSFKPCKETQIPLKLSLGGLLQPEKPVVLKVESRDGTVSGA

Take `c1ccc2occc2c1`: the result (in test [1]; in test [2]; in [3]; with BCL2L11 (gene 10018); in test [4]; in [5]) was inactive. Besides, the call (in test [6]; in the test with Caspase-3 (Homo sapiens); in test [7]; in test [8]; in test [9]; in [11]) was inactive. In addition, the compound was classed as inactive (in the test with CYP2C8 (gene 1558); with CYP2C9 (gene 1559); with CYP2E1 (gene 1571); in [12]; in [13]). The half-maximal activity concentration (AC50) in [10] is 5.44 µM (active).

`CC(=O)S[C@H](C(=O)N[C@H]1Cc2ccccc2[C@H]2CCC[C@@H](C(=O)O)N2C1=O)C(C)C`: the compound was classed as inactive (in test [1]; in [2]; in test [3]; with BCL2L11 (gene 10018); in test [4]; in [5]). Moreover, the outcome (in test [6]; with Caspase-3 (Homo sapiens); in test [7]; in [8]; in test [9]; in test [10]) was inactive. The outcome (in [11]; with CYP2C8 (gene 1558); with CYP2C9 (gene 1559); with CYP4A11 (gene 1579); in test [12]; in test [13]) was inactive.

Regarding `CC(=O)O`, the compound was classed as inactive (in test [1]; in test [2]; in test [3]; with BCL2L11 (gene 10018); in test [5]; in test [6]). Moreover, the compound was called inactive (with Caspase-3 (Homo sapiens); in test [7]; in test [8]; in [9]; in test [10]; in test [11]). Also, the compound was called inactive (with CYP2C8 (gene 1558); with CYP2C9 (gene 1559); with CYP2E1 (gene 1571); with CYP4A11 (gene 1579); in test [14]; in test [13]).

As for `CN(C)CCCN(C)CCCN(C)C`, the compound was classed as inactive (in test [1]; in test [2]; in test [3]; in the test with BCL2L11 (gene 10018); in [5]; in test [6]). In addition, the result (with Caspase-3 (Homo sapiens); in test [7]; in [8]; in test [9]; in test [10]; in [11]) was inactive. Further, the call (with CYP2C8 (gene 1558); with CYP2C9 (gene 1559); with CYP2E1 (gene 1571); in the test with CYP4A11 (gene 1579); in test [14]; in test [13]) was inactive.

For the compound `CC(=O)CC(c1ccccc1)c1c(O)c2ccccc2oc1=O` (centres undefined), the compound was called inactive (in test [1]; in test [2]; in test [3]; with BCL2L11 (gene 10018); in [4]; in test [5]). The compound was classed as inactive (in [6]; in the test with Caspase-3 (Homo sapiens); in [7]; in test [8]; in test [9]; with CYP2C8 (gene 1558)). The result (with CYP2C9 (gene 1559); in test [13]) was inactive. Moreover, the results for the AC50 (in [10]; in test [11]; with CYP2E1 (gene 1571)) were 29.7 µM (active), 5.47 µM (active) and 73.8 µM (active), respectively.

`C#CC(O)C(CC)CCCC` (centres undefined): the compound was called inactive (in [1]; in test [2]; in test [3]; in the test with BCL2L11 (gene 10018); in test [4]; in test [5]). Besides, the outcome (in test [6]; in the test with Caspase-3 (Homo sapiens); in [7]; in test [8]; in test [9]; in [11]) was inactive. The outcome (with CYP2C8 (gene 1558); with CYP2C9 (gene 1559); with CYP2E1 (gene 1571); in [12]; in test [13]) was inactive. Also, the AC50 in test [10] is 24.4 µM (active).

For `Cc1cc(Cc2ccc(N)c(C)c2)ccc1N`, the result (in [1]; in test [2]; in test [3]; with BCL2L11 (gene 10018); in test [4]; in test [5]) was inactive. Further, the compound was classed as inactive (in test [6]; in the test with Caspase-3 (Homo sapiens); in test [7]; in test [9]; in the test with CYP2C8 (gene 1558); in the test with CYP2C9 (gene 1559)). Besides, the AC50 in [8] is 50 µM (active); in test [10] it was 0.823 µM (active); in test [11] it was 11.5 µM (active); with CYP2E1 (gene 1571), 24.6 µM (active); in test [13], 50 µM (active).
